Data on 15 molecules can be found in PubChem BioAssay.

For part of these data: Results with a measured potency or affinity are listed apart. Active and inactive are the calls of the source.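 The calls were made as follows, unless noted: active = signal rise over 3 SD above mean of control wells given weak agonist, in both repeats and first screen; inactive = the rest.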

Usually inhibition stands for the change of the read-out against control, counted positive when it falls.

Assay [1] relates to TRPC4 beta (transient receptor potential cation channel C4), mouse. Kind of assay: TRPC4 cation channel opening, retest – cell-based, Fluo4 calcium, HEK293 TRPC4beta/mu-opioid, duplicates, 10 µM, confirmation (AID 2426;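 active = fluorescence ratio normalized to control raised more than 50% in primary screen plus both repeat runs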;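 as to activation: percent rise of integrated ratio over buffer wells lacking compound which define 0%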). The note with it: Fluo4 calcium fluorescence, at 10 µM; active compounds read high.
The subject of assay [2] is transient receptor potential cation channel C4 beta (TRPC4), mouse. In words: TRPC4 cation channel opening, second retest – cell-based, second round, Fluo4, HEK293 TRPC4beta/mu-opioid, 1 µM, confirmation (AID 2461;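 active = primary screen active and over 50% activation in each of two duplicate runs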;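 as to activation: 0% = wells without test compound as baseline of integrated fluorescence ratio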). The note with it: Fluo4 calcium fluorescence, at 1 µM; active compounds read high.
Assay [3] has as its system TRPC4 (transient receptor potential cation channel C4 beta), mouse. Kind of assay: potentiation of DAMGO EC20 TRPC4 response – cell-based, second round, Fluo-4, HEK293 TRPC4beta/mu-opioid, 1 µM, confirmation (AID 2554;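 active = primary screen hit whose fluorescence ratio, in both repeats, exceeds the weak agonist control mean by 3 SD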). The note with it: DAMGO EC20, Fluo-4 calcium flux, at 1 µM; active compounds read high.
Assay [4] relates to TRPC4 beta (transient receptor potential cation channel C4), mouse. In words: potentiation of DAMGO EC20 TRPC4 response – cell-based, Fluo-4, HEK293 TRPC4beta/mu-opioid, confirmation (AID 2555;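 active = primary screen hit whose calcium fluorescence ratio, in both repeats, exceeds the weak agonist control mean by 3 SD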). To be noted: DAMGO EC20, Fluo-4 calcium flux, at 10 µM; active compounds read high.
Assay [5] concerns the target Short transient receptor potential channel 4 (Mus musculus) (UniProt Q9QUQ5). In words: blockers of DAMGO-evoked TRPC4 calcium flux – cell-based, Fluo4, HEK293 TRPC4beta/mu-opioid, confirmation (AID 2636;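 active = calcium signal cut by more than 3 SD below the full-agonist control yet still positive, in both repeats and the earlier primary screen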). To be noted: at 10 µM; active compounds read high. A general note: A change in cytosolic calcium serves as a functional read-out for many receptors and channels.
Assay [6] shares this target. Kind of assay: blockers of DAMGO-evoked TRPC4 calcium flux – cell-based, second round, Fluo4, HEK293 TRPC4beta/mu-opioid, 1 µM, confirmation (AID 2637;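 active = calcium signal ratio cut to more than 3 SD under the fully stimulated control mean yet still positive, in both repeats and the primary screen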). The note with it: at 1 µM; active compounds read high.
Assay [7] has the same target. In words: calcium entry via TRPC4 opening agents – cell-based, HEK293 TRPC4/mu-opioid, Fluo-4 calcium, dose response (AID 434937;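 active = primary screen activator hit with a dose response curve and TRPC4 channel activation at any tested dose; inactive = no activation, no dose response, or not a primary hit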).
For assay [8] the target is unchanged. Kind of assay: block of DAMGO-driven TRPC4 calcium entry – cell-based, HEK293 TRPC4/mu-opioid, Fluo-4 calcium, dose response (AID 434942;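 active = primary screen inhibitor hit that blocks the TRPC4 channel at some tested dose, yielding a dose curve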).
Assay [9] addresses Short transient receptor potential channel 6 (Mus musculus) (UniProt Q61143). In words: TRPC6 blockade by TRPC4 inhibitor hits – cell-based, HEK293, membrane potential dye, duplicate, selectivity assay for TRPC4 inhibitor project, confirmation (AID 434948;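 active = active in primary screen and both duplicates, each dropping signal beyond three positive-control SD with fluorescence still positive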). To be noted: HEK293 TRPC6, membrane potential dye fluorescence, at 10 µM, stimulated with maximal-effect acetylcholine; active compounds read high.

For assay [10] the target is unchanged. In words: TRPC6 opening by TRPC4 activator hits – cell-based, HEK293, membrane potential dye, duplicate, selectivity assay for TRPC4 activator project, confirmation (AID 434950;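 active = membrane potential signal rise above negative control mean plus 3 SD in both duplicates, also active in the earlier TRPC4 screen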;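 as to activation: 0% = buffer only wells and 100% = acetylcholine maximal-effect wells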). To be noted: HEK293 TRPC6, membrane potential fluorescence, at 10 µM; activation: active compounds read high; outcome: activation.
Assay [11] shares this target. In words: positive modulators of mouse TRPC6 channel – HEK293 cells, membrane potential dye, duplicate, selectivity assay for TRPC4 potentiator project, confirmation (AID 434952;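 active = compound raising the membrane signal above positive-control mean plus 3 SD in both repeats, and a primary screen hit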). The note with it: HEK293 TRPC6, membrane potential dye fluorescence, at 10 µM, maximal acetylcholine added after compound; active compounds read high.
For assay [12], the target named is Short transient receptor potential channel 4 (Mus musculus) (UniProt Q9QUQ5). In words: calcium flux activators in TRPC4/5HT1a cells, counter-screen for TRPC4 activator project, cell-based, second counter screen, HEK293 TRPC4/5HT1a, Fluo-4 (AID 434977;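 active = calcium signal rise above buffer-control mean plus 5 SD in both duplicates, and also a hit in the primary screen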;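 as to activation: plate controls were assay buffer for no effect and maximal serotonin response for full effect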). The note with it: Fluo-4 calcium flux, at 10 µM; active compounds read high.
Chain of Short transient receptor potential channel 4 (Mus musculus) (Q9QUQ5 whole entry, looked up): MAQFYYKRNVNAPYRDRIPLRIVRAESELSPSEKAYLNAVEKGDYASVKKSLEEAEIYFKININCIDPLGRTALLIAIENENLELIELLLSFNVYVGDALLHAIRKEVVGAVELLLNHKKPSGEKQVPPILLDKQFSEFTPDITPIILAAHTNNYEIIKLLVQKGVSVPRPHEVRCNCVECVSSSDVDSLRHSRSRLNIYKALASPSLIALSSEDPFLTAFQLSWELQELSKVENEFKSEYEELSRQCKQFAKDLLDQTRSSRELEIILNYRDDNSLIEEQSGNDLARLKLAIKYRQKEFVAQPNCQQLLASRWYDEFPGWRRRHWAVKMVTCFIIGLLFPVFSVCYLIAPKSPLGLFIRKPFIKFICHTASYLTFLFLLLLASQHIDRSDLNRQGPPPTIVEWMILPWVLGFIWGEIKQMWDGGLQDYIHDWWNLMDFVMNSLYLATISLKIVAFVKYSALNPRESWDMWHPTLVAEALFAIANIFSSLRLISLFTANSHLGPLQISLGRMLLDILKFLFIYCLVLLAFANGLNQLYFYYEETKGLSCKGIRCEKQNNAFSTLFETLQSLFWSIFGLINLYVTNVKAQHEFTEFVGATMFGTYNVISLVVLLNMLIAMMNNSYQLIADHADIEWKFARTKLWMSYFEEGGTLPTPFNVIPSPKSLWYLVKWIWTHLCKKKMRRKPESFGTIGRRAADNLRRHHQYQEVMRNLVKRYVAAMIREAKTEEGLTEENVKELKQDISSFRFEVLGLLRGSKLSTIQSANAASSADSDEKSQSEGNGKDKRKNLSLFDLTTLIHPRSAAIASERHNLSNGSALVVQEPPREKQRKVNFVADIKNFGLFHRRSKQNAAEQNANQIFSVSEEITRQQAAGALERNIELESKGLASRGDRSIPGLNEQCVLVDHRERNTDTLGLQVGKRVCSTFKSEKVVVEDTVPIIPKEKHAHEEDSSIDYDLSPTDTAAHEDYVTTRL
The nature of assay [13]: serotonin-gated TRPC4 signal block – cell-based, second counter screen, HEK293 TRPC4/5HT1a, Fluo-4, counter-screen for TRPC4 inhibitor project, confirmation (AID 434978;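 active = primary screen active whose calcium signal fell more than 3 SD beyond the full-serotonin control mean in both duplicate plates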;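 also: serotonin given first at submaximal then at maximal dose after compound preincubation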). To be noted: Fluo-4 calcium flux, at 10 µM, serotonin added to trigger calcium flux; active compounds read high. In general terms: A counterscreen serves to expose hits that act by an unwanted route or on another target.

The subject of assay [14] is TRPC4 (mouse), co-expressed with 5HT1a in HEK293. In words: enhancement of serotonin-evoked TRPC4 response – cell-based, second counter screen, HEK293 TRPC4/5HT1a, Fluo-4, counter-screen for TRPC4 potentiator project, confirmation (AID 434979). The note with it: Fluo-4 calcium flux, at 10 µM, serotonin added at its EC20 dose; active compounds read high.
Assay [15] in a line: nonspecific calcium rise without TRPC4 – cell-based, HEK293 mu-opioid receptor line, counter-screen for TRPC4 activator project, confirmation (AID 449723;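 active = hit in primary screen, with calcium signal over 5 SD above buffer well mean in both duplicates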;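 also: counter screen cells carry the mu-opioid receptor alone and lack TRPC4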). To be noted: HEK293 mu-opioid cells, Fluo-4 calcium fluorescence, at 10 µM; active compounds read high.
A short description of assay [16]: nonspecific potentiation of DAMGO calcium response – cell-based, HEK293 mu-opioid receptor line, counter-screen for TRPC4 allosteric potentiator project, confirmation (AID 449724;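 active = calcium signal rise more than 3 SD above the low-dose agonist control mean, in both duplicate plates and the primary screen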). The note with it: HEK293 mu-opioid receptor cells, Fluo-4 calcium flux, at 10 µM, compound added before EC20 DAMGO stimulus; active compounds read high.
Assay [17] has as its target Short transient receptor potential channel 4 (Mus musculus) (UniProt Q9QUQ5). In words: potentiation of DAMGO-evoked TRPC4 calcium signal – cell-based, HEK293 TRPC4/mu-opioid, Fluo-4 calcium, EC20 DAMGO, dose response (AID 434941;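 active = earlier screen potentiator hit that boosts the TRPC4 ion channel at some dose, with a dose response; inactive = no potentiation, no dose response, or not a prior hit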;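 also: calcium entry triggered by an EC20 dose of DAMGO at the co-expressed mu-opioid receptor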).

Chain of Short transient receptor potential channel 6 (Mus musculus) (Q61143 whole entry, looked up): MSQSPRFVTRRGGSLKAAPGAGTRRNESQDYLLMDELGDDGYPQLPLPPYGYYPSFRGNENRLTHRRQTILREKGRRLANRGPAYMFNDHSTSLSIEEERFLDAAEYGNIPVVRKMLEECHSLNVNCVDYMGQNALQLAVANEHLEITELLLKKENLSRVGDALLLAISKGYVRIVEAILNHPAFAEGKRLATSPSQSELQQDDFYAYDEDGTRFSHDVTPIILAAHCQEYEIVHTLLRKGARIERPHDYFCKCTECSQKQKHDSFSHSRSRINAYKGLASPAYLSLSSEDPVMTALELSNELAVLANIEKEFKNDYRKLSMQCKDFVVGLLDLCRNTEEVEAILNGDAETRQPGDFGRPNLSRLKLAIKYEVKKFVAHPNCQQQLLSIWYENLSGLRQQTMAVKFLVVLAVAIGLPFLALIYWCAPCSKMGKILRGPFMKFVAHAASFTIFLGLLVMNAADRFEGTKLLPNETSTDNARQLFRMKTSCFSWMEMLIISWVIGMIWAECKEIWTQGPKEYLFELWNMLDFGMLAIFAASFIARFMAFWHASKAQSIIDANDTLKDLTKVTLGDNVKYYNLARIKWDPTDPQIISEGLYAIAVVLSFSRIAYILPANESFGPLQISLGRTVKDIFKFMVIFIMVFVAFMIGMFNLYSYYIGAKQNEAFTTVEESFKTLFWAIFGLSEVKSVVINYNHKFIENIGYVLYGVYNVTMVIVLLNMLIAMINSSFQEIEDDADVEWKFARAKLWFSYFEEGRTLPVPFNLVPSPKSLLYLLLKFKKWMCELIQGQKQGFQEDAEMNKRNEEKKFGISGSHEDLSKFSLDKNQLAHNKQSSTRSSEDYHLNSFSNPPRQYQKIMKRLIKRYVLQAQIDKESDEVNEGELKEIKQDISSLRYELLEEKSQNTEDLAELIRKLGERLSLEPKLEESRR

Regarding `COC(=O)[C@@]12CCCCN1[C@H](c1ccc(-c3cccc(Cl)c3)c(OC)c1)[C@H]1C(=O)N(C)C(=O)[C@H]12`, the outcome in assay [1], in assay [2], in assay [3], in [5], in [6] and in [7] was inactive. Also, the outcome in assay [8], in assay [9], in assay [10], in assay [11], in assay [12] and in [13] was inactive. In addition, the result in [15] and in [16] was inactive. Besides, the figures for the potentiation in assay [4] and in [14] were 27% (active) and 52.4% (active), respectively.

For the molecule `Cc1ccc(Cn2c(=N)c(C(=O)NC3CCCC3)cc3c(=O)n4ccccc4nc32)cc1`, the activation in assay [1] was 206% (active). The result in [2], in [4], in [5], in [6], in [7] and in assay [8] was inactive. In addition, the molecule was called inactive in [9], in assay [10], in [11], in assay [12], in [13] and in assay [15]. Besides, in assay [16], the result was inactive. The potentiation in assay [3] was 8% (active); in [14], 41.6% (active).

`CNCC(=O)N1CCN(c2ncc(C(F)(F)F)cc2Cl)CC1`: the activation in assay [1] is 155% (active); in [2], 128% (active); in assay [12], 79.5% (active). Also, the outcome in assay [3], in [4], in assay [5], in assay [6], in assay [17] and in assay [8] was inactive. The call in assay [9], in [10], in assay [11], in assay [13], in assay [14] and in assay [15] was inactive. Besides, the result in assay [16] was inactive.

On to `COc1ccc(-n2c3c(cc(C(=O)NNc4ccccc4)c2=O)C(=O)CC(C)(C)C3)cc1`, for which the activation in assay [1] is 104% (active). Besides, the outcome in assay [2], in [3], in [4], in [5], in [6] and in assay [17] was inactive. The result in [8], in [9], in [10], in assay [11], in [12] and in [13] was inactive. For the same molecule, the outcome in assay [14], in assay [15] and in assay [16] was inactive.

With `CC(COc1ccccc1)N1CCC(CO)(CCc2ccccc2)CC1` (stereo not given), the outcome in assay [1], in assay [2], in assay [3], in [4], in assay [5] and in assay [6] was inactive. Further, the outcome in assay [17], in [8], in [9], in [11], in assay [12] and in [13] was inactive. Further, the result in assay [14], in [15] and in assay [16] was inactive. Further, the activation in assay [10] is 95.5% (active).

As to `O=C(NCCc1cnc[nH]1)c1ccc(-c2ccccc2)cc1`, the activation is 109% (active) in [1], 59% (active) in assay [10] and 17.5% (active) in assay [12]. Moreover, the outcome in assay [2], in [3], in assay [4], in [5], in [6] and in assay [17] was inactive. In addition, the result in assay [8], in [9], in assay [11], in [13], in [14] and in [15] was inactive. The outcome in assay [16] was inactive.

On to `CCOc1ncccc1C(=O)NCC(c1ccccc1)N(C)C` (stereo not given), for which the figures for the activation in [1] and in assay [10] were 155% (active) and 61% (active), respectively. Moreover, the result in assay [2], in assay [3], in assay [4], in assay [5], in assay [6] and in assay [17] was inactive. Also, the outcome in assay [8], in assay [9], in [11], in assay [12], in assay [13] and in [14] was inactive. The result in [15] and in assay [16] was inactive.

For the molecule `CCOC(=O)C1(CC2CCCCO2)CCN(Cc2cc(F)ccc2-n2cccn2)CC1` (stereo not given), the result in assay [1], in [2], in [3], in assay [4], in assay [5] and in assay [6] was inactive. Moreover, the result in [17], in [8], in assay [9], in assay [11], in assay [12] and in assay [13] was inactive. The result in [14], in [15] and in assay [16] was inactive. Besides, the activation in assay [10] was 76.5% (active).

Take `O=C1c2ccccc2S(=O)(=O)c2cc(C(=O)N(c3ccccn3)c3ccccn3)ccc21`: the activation in assay [1] was 107% (active); in assay [12], 99.8% (active); in assay [15], 25.6% (active). Further, the result in assay [2], in [3], in [4], in assay [5], in [6] and in [17] was inactive. The outcome in assay [8], in [9], in assay [10], in assay [11], in assay [13] and in [14] was inactive. In assay [16], the result was inactive.

`O=C(NCc1ccccc1)C1=C[C@@H](C2CCCCC2)C[C@@H](OCc2ccc(CO)cc2)O1`: the activation in assay [1] is 183% (active); in assay [10], 30.5% (active); in assay [12], 112% (active). Further, the outcome in [2], in assay [3], in assay [4], in [5], in assay [6] and in assay [17] was inactive. Besides, the result in assay [8], in [9], in [11], in assay [13], in [14] and in [15] was inactive. The outcome in assay [16] was inactive.

As to `COc1ccccc1/C=C/CN1CCCC(CCC(=O)NCc2ccccc2F)C1` (stereo not given), the activation in [1] is 98% (active); in [2], 51% (active); in assay [10] it was 44% (active); in assay [12], 32.5% (active). For the same molecule, the result in assay [3], in assay [4], in assay [6], in assay [17], in assay [8] and in [9] was inactive. Also, the result in assay [11], in assay [13], in assay [14], in assay [15] and in assay [16] was inactive. The inhibition in assay [5] is 53% (active).

For the molecule `Cc1ccc(Cn2c(SCCN3CCCCC3)nc3c2c(=O)n(C)c(=O)n3C)cc1`, the activation in [1] was 114% (active); in assay [12] it was 8.42% (active). Besides, the outcome in [2], in [5], in assay [6], in assay [17], in [8] and in assay [9] was inactive. The molecule was called inactive in assay [10], in assay [11], in assay [13], in assay [15] and in assay [16]. The potentiation in assay [3] is 8% (active); in assay [4], 13% (active); in assay [14], 81% (active).

Take `COc1ccc(C(CNc2nc(-c3cccnc3)nc3ccccc23)N(C)C)cc1` (stereo not given): the activation was 235% (active) in assay [1], 84% (active) in assay [2] and 18% (active) in assay [12]. The outcome in assay [3], in assay [4], in assay [5], in assay [6], in assay [17] and in assay [8] was inactive. Besides, the call in assay [9], in [10], in [11], in assay [13], in assay [14] and in assay [15] was inactive. Moreover, the result in assay [16] was inactive.

`COc1ccc(F)cc1CN1CCN(C(=O)CCC(=O)Nc2nnc(C(C)C)s2)CC1`: the outcome in [1], in assay [2], in assay [3], in assay [4], in assay [5] and in assay [6] was inactive. Besides, the result in [17], in assay [8], in assay [9], in [11], in assay [12] and in assay [13] was inactive. The result in assay [14], in assay [15] and in assay [16] was inactive. The activation in assay [10] is 41.5% (active).

For `CCN1CCN(c2ccc(S(=O)(=O)N3CCOCC3)cc2NC(=O)/C=C/c2ccc(OC)cc2OC)CC1`, the activation in [1] is 112% (active); in [12], 6.55% (active). The outcome in assay [2], in assay [3], in [4], in assay [5], in assay [6] and in assay [17] was inactive. Moreover, the outcome in assay [8], in assay [9], in [10], in [11], in assay [13] and in assay [14] was inactive. In addition, the result in assay [15] and in assay [16] was inactive.
